# Source: PubChem BioAssay (National Center for Advancing Translational Sciences (NCATS))
# VP16 counter = inhibits Gal4-VP16 luciferase reporter, ROR gamma counter-screen. Drosophila S2 Gal4-VP16 UAS-luciferase, luminescence, 20 h. Potency, µM (series often up to 53.6 µM), for the others: at the top dose activity, negative = inhibition, actives largely listed as inhibitors. actives 3.5% (n = 310,000);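 note: Gal4-VP16 expression switched on by copper sulfate through the metallothionein promoter; nearly all actives have a fitted effect of over 50% in size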
# RORg inh = ROR gamma (mouse) transcription inhibition; P51450; Drosophila S2 Gal4-RORgamma UAS-luciferase reporter, 20 h; Potency, µM (titrated, usually from 53.6 µM), for inactives: at the top dose activity change, negative = inhibition, most hits filed as inhibitors; actives 5.4% (n = 310,000); note: nearly all actives have a fitted effect of over 60% in size
# Target sequence (P51450 whole entry, looked up, the tested form may be a part): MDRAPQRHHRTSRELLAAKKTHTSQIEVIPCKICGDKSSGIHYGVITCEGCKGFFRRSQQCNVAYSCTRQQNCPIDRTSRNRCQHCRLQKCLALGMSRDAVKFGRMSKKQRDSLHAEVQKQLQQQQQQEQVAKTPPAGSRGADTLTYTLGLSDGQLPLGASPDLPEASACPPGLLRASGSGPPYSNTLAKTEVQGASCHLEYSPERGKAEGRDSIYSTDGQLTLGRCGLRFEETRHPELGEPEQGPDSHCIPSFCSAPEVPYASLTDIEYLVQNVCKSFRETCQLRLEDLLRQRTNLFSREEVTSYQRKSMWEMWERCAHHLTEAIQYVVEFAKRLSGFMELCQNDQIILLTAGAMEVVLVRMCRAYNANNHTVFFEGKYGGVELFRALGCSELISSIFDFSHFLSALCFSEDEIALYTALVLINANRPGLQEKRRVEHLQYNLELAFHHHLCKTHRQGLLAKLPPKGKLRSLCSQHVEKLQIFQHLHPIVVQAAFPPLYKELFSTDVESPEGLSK
#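 Compounds are pin-transferred onto Drosophila Schneider cells expressing a copper-inducible Gal4–ROR gamma transactivation domain fusion. After 1 hr, copper sulfate is added to 700 uM final; luciferase is read 20 hr later.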
# KinaseGlo FLuc = blocks Kinase-Glo luciferase, a counter-screen artifact; Q27757; Kinase-Glo luciferase, ATP luminescence, 8 min; Potency, µM (top dose mostly 38.3 µM), for the others: at the highest dose activity change, negative = inhibition, actives largely listed as inhibitors; actives 0.28% (n = 200,000); note: nearly all actives have a fitted effect of over 60% in size
#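 Compound is pinned into ATP-containing buffer (10 uM ATP, imidazole pH 7.2, 7 mM MgCl2). Kinase-Glo luciferase reagent is then added. Light output is recorded following an 8-min room-temperature incubation.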
# Numbers without * were called inactive; ? = inconclusive; / = no result given; [ ] = another dose, or the depositor's remark. Compounds with a hit are over-represented: about 6.4% of the library has one in this group of screens. Calls come from the whole dose curve; as a rule, active = well fitted curve in the direction sought with a large enough effect; inconclusive = small, poorly fitted or top-dose-only effect, or another doubt; inactive = no such curve, though single readings can be large; an effect the other way counts as inactive or inconclusive. % is set by controls: 0 for no effect and ±100 for the full control effect; potency is the fitted concentration of half-maximal effect.
SMILES,VP16 counter,RORg inh,KinaseGlo FLuc
CC1CCCN(S(=O)(=O)c2ccc(NC(=O)CNC3CCCC3)cc2)C1 (centres undefined),7.1%,12.5%,/
Cc1ccc(-n2nc(C)c(=O)c(-c3ccccc3)c2NC(=O)c2cccs2)cc1,3.3%,29.9%,/
Cc1ccc(-c2cc(Cc3cccs3)c(=O)[nH]n2)cc1,-7.3%,-11.0%,/
COc1cc(/C=C(\C#N)c2nc3c(s2)CCCC3)ccc1O,?,8.91µM*,-6.8%
CNC(=S)Nc1ccc(C23CC4CC(CC(C4)C2)C3)cc1,1.26µM*,1.58µM*,/
CC(C)(C)c1cc(C(=O)N/N=C/c2cc3c(cc2Br)OCO3)n[nH]1,-5.6%,4.6%,/
Cc1cc(/C=N/NC(=O)C(O)(c2ccccc2)c2ccccc2)c(C)n1-c1ccc(C(=O)O)cc1,?,11.2µM*,1.2%
CCC(CC)C1C(C#N)=C(N)Oc2n[nH]c(C)c21 (centres undefined),6.5%,-16.7%,-4.3%
Cc1cccc(NC(=O)CCN2CCC(C)CC2)c1,1.8%,17.5%[1.91 µM],/
Cc1ccc(C(=O)Nc2ccc(C(=O)N/N=C/c3c[nH]c4ccccc34)cc2)cc1,-22.8%,4.0%,6.0%
O=C(NC(=S)Nc1ccccn1)c1cc(-c2ccccc2)nc2ccccc12,0.708µM*,0.398µM*,1.7%
CCOc1cc(/C=N/n2c(COc3ccccc3)n[nH]c2=S)ccc1O,?,5.01µM*,/
Cc1cc(Cl)ccc1OCC(=O)NC1CCCC1,17.3%,23.7%,0.8%
CCN1CCN(C(=O)C2CCN(C(=O)c3cc4sccc4n3CC)CC2)CC1,-7.7%,0.0%,-0.9%
COc1cc(/C=C2\SC(=S)N(CCC(=O)N3CCCCC3)C2=O)cc(OC)c1OC,-28.2%,?,/
CC(CCc1ccccc1)NC(=O)COC(=O)c1ccc(S(C)(=O)=O)c([N+](=O)[O-])c1 (centres undefined),?,10µM*,0.0%
CCOC(=O)/C(=N\Nc1cc(Cl)ccc1Cl)N1CCOCC1,-5.0%,-1.7%,0.7%
Cc1cc(C(=O)COc2cccnc2[N+](=O)[O-])c(C)n1Cc1cccs1,-2.6%,9.2%,3.5%
C#CC[N+](C)(C)CCCCCCCCCCCC,11.2µM*,?,-0.4%
COC(=O)c1cc(NC(=O)C2CC(=O)NC(=NCc3ccc(OC)cc3)S2)cc(C(=O)OC)c1 (centres undefined),-16.9%,-4.4%,2.3%
CCOC(=O)C1CCN(S(=O)(=O)c2c(C)[nH]c(C)c2C(=O)N2CCCCC2)CC1,-11.0%,-4.7%,/
CC1Cc2ccccc2N1C(=S)NC(=O)c1ccco1 (centres undefined),3.98µM*,4.47µM*,2.5%
COc1cc(NC(=O)CCC(=O)c2cccs2)cc(OC)c1,-3.9%,-15.2%,/
Cc1nc2sc(-c3ccccc3)cc2c(=O)n1-n1cccc1,7.6%,5.3%,/
COc1ccc(CC(=O)Nc2cccc(-c3nnc(-c4ccc(C)cc4)o3)c2)cc1OC,?,?,-1.6%
SMILES,VP16 counter,RORg inh,KinaseGlo FLuc
CC(=O)NC(c1ccccc1)c1cc([N+](=O)[O-])c2cccnc2c1O (centres undefined),-27.7%,7.94µM*,4.9%
Cc1ccc2c(c1)-c1c(ssc1=S)C(C)(C)N2C(=O)CSc1nncn1C,1.3%,10.9%,-0.1%
CCOc1cc(C(=O)N2CCC(CC3CC(c4cccc(Br)c4)=NO3)(C(=O)NCC3CCCCC3)CC2)cc(OCC)c1OCC (centres undefined),-8.7%,21.4%,/
CC[C@H](C)[C@H](N)C(=O)N[C@@H](CCCNC(=N)N)C(=O)N[C@@H](CCC(N)=O)C(=O)NCC(=O)N1CCC[C@H]1C(=O)N[C@@H](CCCCN)C(=O)N[C@@H](CCC(=O)O)C(=O)N1CCC[C@H]1C(=O)N[C@@H](Cc1ccccc1)C(=O)N[C@@H](CCCNC(=N)N)C(=O)N[C@@H](CC(=O)O)C(=O)N[C@@H](Cc1ccc(O)cc1)C(=O)N[C@H](C(=O)N[C@@H](CC(=O)O)C(=O)N[C@@H](CCCNC(=N)N)C(=O)N[C@@H](Cc1ccccc1)C(=O)N[C@@H](Cc1ccc(O)cc1)C(=O)N[C@@H](CCCCN)C(=O)N[C@H](C(=O)N[C@@H](CC(C)C)C(=O)O)[C@@H](C)O)C(C)C,-2.7%,5.3%,/
COc1ccc(CCN=C(N)NS(=O)(=O)c2cc(F)ccc2OC)cc1,9.7%,4.8%,/
Cc1cc(C)cc(NC(=O)Nc2ccc(-n3ccc(C(F)(F)F)n3)cc2)c1,-9.0%,29.3%,/
Cc1cc(C)cc(-n2c(C)cc(/C=N/NC(=O)CSc3ncccn3)c2C)c1,-14.1%,?,-2.7%
N=c1n(CC(=O)c2cccc([N+](=O)[O-])c2)c2ccccc2n1Cc1ccccc1,?,7.08µM*,0.0%
C=CCNC(=S)Nc1ccc(Cl)cc1,?,15.8µM*,-1.6%
C=CCN=c1scc(C)n1/N=C/c1ccc(O)c(O)c1,-3.4%,17.8µM*,-1.0%
Cc1ccc(OCCCn2c(CO)nc3ccccc32)cc1,1.3%,25.9%,3.5%
CC(C)(C)OC(=O)N[C@H](Cc1ccccc1)C(=O)N1CCC[C@@H]1C(=O)O,7.5%,-3.0%,/
COc1ccc(N2C(=NC(=O)C3CCCO3)SC3CS(=O)(=O)CC32)cc1 (centres undefined),3.7%,2.6%,/
CC(C)CC(=O)Nc1nnc(SCC(=O)NCC2CCCO2)s1 (centres undefined),-0.7%,-6.7%,/
FC(F)(F)c1cccc(Sc2cc(C(F)(F)F)nc(-c3ccccn3)n2)c1,-5.9%,15.5%,-1.0%
